The source of these data is PubChem BioAssay AID743279 (National Center for Advancing Translational Sciences (NCATS), 2014).

Among all 360,000 compounds or so, about 17,000 (4.7%) were called active. Another 5% or so got no clear call; they are omitted. What follows is part of a selection rich in actives, with near analogues and random picks from the rest. A number with no mark means an inactive call. Rule as the data show it: active = activity change below about -50%; inconclusive = mostly about -30% to -49%; inactive = weaker than that.
% is scaled to controls: 0 for no effect and ±100 for the full control effect.

The experiment is described as follows: qHTS for Inhibitors of Inflammasome Signaling: IL-1-beta AlphaLISA Primary Screen. The note with it: THP-1 LPS/ATP IL-1B secretion, 16 h; at 57.5 µM, stronger effect = lower value. Put shortly:
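THP-1 cells pretreated 1 hr with compounds (up to 57.5 uM final), then stimulated with LPS (250 ng/mL final) plus ATP (1.25 mM final); secreted IL-1B measured by AlphaLISA after 16 hr, decreased signal indicating inhibition.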
`COc1ccc(CNC(=O)COC(=O)C(CCSC)N2C(=O)c3ccccc3C2=O)cc1` (stereo unspecified): the activity change is 5%.
As for `COc1ccc(/C=N/NC(=O)Cn2cc(C(F)(F)F)ccc2=O)cc1`, the figure is -1.55%; as for `CCOc1ccc(CCN2C(=O)c3cccnc3C2=O)cc1OCC`, -0.139%.
For `COc1cccc(/C=N/Nc2ccc(S(=O)(=O)Nc3ccccc3C(=O)O)cc2[N+](=O)[O-])c1O` the value was -5.79%.
As for `CCCCCCNC(=O)O[C@]12C[C@@H](C(=O)OC)[C@@H](C(=O)OC)C[C@@]1(O)CN(S(=O)(=O)c1ccc(C)cc1)C2`, the figure is 11.6%; as for `COc1cccc(CNC(=O)c2n[nH]c3ccccc23)c1`, -5.24%.
`O=C(Nc1ccccc1)N1CCN(C2c3ccccc3-c3ccccc32)CC1`: the activity change was -15.2%.
Take `C/C(=C\C(=O)c1cccnc1)Nc1ccc(C)c(C)c1`: the activity change is -17.1%.
As for `COc1ccc(C(CNC(=O)COc2ccc([N+](=O)[O-])cc2)N2CCCCC2)cc1` (stereo unspecified), the figure is -22.1%; as for `COc1ccc(S(=O)(=O)N(C)CC(=O)N2CCCC2)cc1`, -1.23%.
For `NC(=O)c1ncn([C@@H]2O[C@H](CNCc3cnc(N4CCOCC4)s3)[C@@H](O)[C@H]2O)n1` the value was 17.3%.
For `COc1ccc(C(CNC(=O)COc2ccccc2OC)N2CCCCC2)cc1` (stereo unspecified) the value was -6.28%.
As for `CCCCN(C(=O)c1cccc(N2C(=O)c3ccccc3C2=O)c1)c1c(N)n(CCCC)c(=O)[nH]c1=O`, the activity change is 13%.
For `O=C(NC1CCN(Cc2ccccc2)CC1)c1cc(Br)c(Br)[nH]1` the value was -123% (active); for `CCCc1nnc(NC(=O)CCC(=O)N2CCN(S(=O)(=O)c3ccc(OC)cc3)CC2)s1`, -1.97%; for `CCOC(=O)C(Cc1ccc(N)cc1)N1C(=O)c2ccccc2C1=O` (stereo unspecified), 12.1%.
For `Cc1nn(-c2ccccn2)c2c1C(c1ccncc1)C1=C(CC(C)(C)CC1=O)N2` (stereo unspecified) the value was -7.64%; for `Cc1ccc(S(=O)(=O)Nc2ccc3c(c2)C(=O)N([C@H](C)CO)C[C@@H](C)[C@@H](CN(C)C(=O)Nc2cccc4ccccc24)O3)cc1`, -20.3%.
As for `COC(=O)c1ccc2nc(-c3ccc(C)cc3)c(Cc3ccc(OC)cc3C)n2c1`, the figure is 16%; as for `COc1ccc(Cc2nnc(NC(=O)c3ccc(OC)cc3OC)s2)cc1`, -81.7% (active).
In the case of `N#Cc1ccc(-c2ccc3nccn3c2)cc1`, the activity change was 13.1%.
With `COc1ccc(Cl)cc1NC(=O)CN(C)C(=O)c1cc2ccccc2cc1OC`, the activity change was 5.95%.
With `O=C(NNC1=C(C(=O)C(F)(F)F)CCC1)c1ccncc1`, the activity change is 28.1%.
In the case of `CC(Cc1cccs1)N(Cc1ccc(Cl)cc1)C(=O)c1ccncc1` (stereo unspecified), the activity change is 20.4%.
For `CCN(CC)CCNC(=O)c1sc2ncn(CC(=O)Nc3ccc(C)c(Cl)c3)c(=O)c2c1C` the value was -75.6% (active).
For `CC(C)Oc1cc(F)ccc1-c1cc(C(=O)Nc2ccc(F)cc2)[nH]n1` the value was -25.4%; for `CCN(CC)CCCNC(=O)CCn1nc(-c2ccc(Cl)cc2)ccc1=O`, 0.889%; for `Cc1ccccc1NC(=O)Cc1nc(COC(=O)CNC(=O)c2ccc(Cl)cc2Cl)cs1`, 11%.
In the case of `CCOc1c2ccc(C(=O)NCc3ccc4c(c3)OCO4)cc2nn1C`, the activity change is -4.17%.
As to `Cc1cc(Br)cn2c(Cc3ccsc3)c(-c3ccc(C#N)cc3)nc12`, the activity change was -10.8%.
Take `O=[N+]([O-])c1ccc2c(c1)C(O)n1nc(-c3ccccc3)nc1S2` (stereo unspecified): the activity change is -8.59%.
As for `COCc1ccc(C(=O)NC2CC(C)(C)Cc3c2cnn3-c2ccc(C)cc2)o1` (stereo unspecified), the figure is -2.96%; as for `CC/C(=C\c1ccc(Cl)cc1)c1ccncc1`, 3.7%; as for `COc1ccc(OC)c(NC(=O)C2(C)CCN2C(=O)Cc2ccccc2)c1` (stereo unspecified), -87.1% (active).
As for `CC(C)C[C@H]1CN([C@@H](CC(C)C)CN2CCC[C@@H]2CN2C(=O)C(=O)NC[C@@H]2Cc2ccccc2)C(=O)C(=O)N1CCc1ccccc1`, the figure is -63.4% (active).
As for `CC/C(=C(/c1ccccc1)c1ccc(OCC[N+](C)(C)C)cc1)c1ccccc1`, the figure is -61.5% (active).
On to `CCc1ccc(CNC(=O)C2CCN(c3nnc(C)c4c(C)n(-c5ccc(C)cc5)nc34)CC2)cc1`, for which the activity change is -55% (active).
On to `O=C(CCN1C(=O)c2ccccc2C1=O)C1=NN[C@@H]2C(=O)N(c3ccc(F)cc3)C(=O)[C@H]12`, for which the activity change was 5.83%.
As for `CC1(C(=O)Nc2cccc(Oc3ccccc3)c2)CCN1Cc1ccccc1Cl` (stereo unspecified), the figure is -0.171%; as for `CCOc1ccc(C(=O)Nc2cccc(SC)c2)cc1`, -79.8% (active); as for `COc1c(F)c(F)c(-c2csc(N)n2)c(F)c1F`, -14.1%.
In the case of `CCN(CCn1cccn1)Cc1nc(-c2ccc(C(=O)OC)cc2)no1`, the activity change was 81.6%.
As for `O=C(COC(=O)C1CCCO1)Nc1nc(-c2ccc(F)cc2)cs1` (stereo unspecified), the figure is -13.3%; as for `Cc1ccc(Cc2c(-c3ccco3)nc3ccc(Cl)cn23)cc1`, -76.3% (active).
For `CCOC(=O)C1(Cc2ccccc2C(F)(F)F)CCN(C(=O)c2cc(C)n(C)n2)CC1` the value was 58%; for `CC1(C(=O)NS(=O)(=O)c2ccc3ccccc3c2)CCN1C(=O)C1(c2ccc(Cl)cc2)CCC1` (stereo unspecified), 53.2%.
With `O=C(NCc1ccccn1)[C@@H]1CCCN1C(=O)[C@@H]1CCCN1C(=O)c1ccccc1`, the activity change is 0%.
For `Cn1nc(C(=O)OCC(=O)N(Cc2ccccc2)C(C)(C)C)c2ccccc2c1=O` the value was 10.9%; for `Cc1cccc(N(C(=O)c2csnn2)C(C(=O)NCc2ccccc2)c2ccncc2)c1` (stereo unspecified), -12.7%; for `Cc1c(OC(C)C(=O)N[C@@H](Cc2ccccc2)C(=O)O)ccc2c3c(c(=O)oc12)CCCC3` (stereo partly specified), 11.6%.
For `CCC1CCCCN1C(=O)CSc1nc2c(c(=O)n(C)c(=O)n2C)n1C` (stereo unspecified) the value was 2.3%.
As for `Cc1ccsc1/C=C1\SC(N2CCOCC2)=NC1=O`, the activity change was -26%.
For `COc1ccc(-c2[nH]nc3c2C(c2ccncc2)C(C#N)=C(N)O3)cc1` (stereo unspecified) the value was 0%.
For `CN1C(=O)C(CC(=O)Nc2ccccc2)S/C1=N/c1nccs1` (stereo unspecified) the value was -2.9%; for `CCN1C(=O)[C@H]2[C@@H](c3ccc(C(F)(F)F)cc3)N[C@]3(CCCN(Cc4ccc(Br)cc4)C3=O)[C@H]2C1=O`, -19.9%.
With `CN1CCN(c2ccc3c(c2)OC[C@H](Cc2ccccc2)NS3(=O)=O)CC1`, the activity change is 2.92%.
As for `O=C(Nc1ccc(Br)cn1)c1ccc([N+](=O)[O-])cc1Cl`, the figure is -6.95%; as for `CCCOC1CCCN(C(=O)c2cc(COc3cncc(Cl)c3)on2)C1` (stereo unspecified), 0%.
As for `CCOC(=O)c1oc2c(CN3CCN(C)CC3)c(O)ccc2c(=O)c1-c1ccc(Br)cc1`, the figure is 2.61%; as for `CC(C=Cc1ccccc1)=NNS(=O)(=O)c1ccc([N+](=O)[O-])cc1`, -3.19%; as for `CC(=O)N1CC(C)c2scc(C)[n+]2-c2ccccc21` (stereo unspecified), -71.4% (active).
On to `O=C(COc1ccccc1F)Nc1nc(-c2ccccn2)cs1`, for which the activity change is 33.3%.
As for `Cc1[nH]c2ccccc2c1C(=O)C(=O)NCc1nnnn1-c1cccc(F)c1`, the figure is 10.9%.
As for `CN(C)Cc1ccc(F)cc1Sc1cc(Cl)ccc1Cl`, the figure is 4.08%.
Turning to `CCOc1cc(/C=C2\SC(N3CCCC(C)C3)=NC2=O)ccc1O` (stereo unspecified), the activity change is -57.3% (active).
For `COc1cccc(-n2cc(C(=O)O)c3ccccc3c2=O)c1` the value was -59.6% (active); for `COc1cccc(NC(=O)COC(=O)CCOc2ccccc2OC)c1`, -1.64%; for `CC1=CC(C)(C)Nc2ccc(OC(=O)CN3C(=O)C4CCCCC4C3=O)cc21` (stereo unspecified), -97.6% (active).
For `Cc1ccc(CNC(=O)c2cccnc2Cl)cc1` the value was 55.4%; for `C=CCN(N=Nc1cccc([N+](=O)[O-])c1)c1cccc([N+](=O)[O-])c1`, -16.1%.
As for `OC(c1ccccc1)c1nc(-c2cnc3ccccc3c2)cs1` (stereo unspecified), the figure is 32.8%; as for `Cc1cc([N+](=O)[O-])ccc1NS(=O)(=O)c1ccccc1`, 26.9%.
As to `COc1ccccc1/C=C/C=N/n1c(-c2ccc(Cl)cc2Cl)n[nH]c1=S`, the activity change was 0%.
For `CN(C)CCNC(=O)c1ccc(Cl)c2cc3ccccc3nc12` the value was -112% (active).
For `COC(=O)c1ccc2c(=O)n(CCN3CCOCC3)c(SCC(=O)Nc3cccc(OC)c3)nc2c1` the value was -19.5%.
As for `COC(=O)[C@H](Cc1ccccc1)NC(=O)Nc1ccc(S(N)(=O)=O)cc1`, the figure is 9.1%; as for `COc1cc(N/C=C2\CC(=O)NC(C)=C2C#N)cc(OC)c1OC`, 18.8%.
As for `CC1(C)C(=O)Nc2ccccc2N1C(=O)COC(=O)Cn1cnc2ccccc2c1=O`, the activity change was 7.25%.
As for `O=C(/C=C/c1cccs1)c1cc(Cl)ccc1OC(=O)N1CCOCC1`, the activity change is -111% (active).
As for `CC(C)(C)OC(=O)N(Cc1ccccc1)Cc1ccc(OCc2cccc(NC(=O)c3ccccc3)c2)cc1`, the figure is 9.51%; as for `COC(=O)c1ccc2nc(-c3ccc(F)cc3)c(Cc3ccc(C)cc3)n2c1`, 14.8%; as for `O=C(CN1C(=O)NC2(CCCCC2)C1=O)NCCc1c[nH]c2ccccc12`, 0%.
For `COc1cccc(CN(C)C(=O)CC23CC4CC(CC(C4)C2)C3)c1OC` the value was -55.8% (active); for `Cc1cccc(C(=O)NC(=S)N(C)C2CCCCC2)c1`, -1.28%; for `O=C(NCc1nnc(SCC(=O)N2CCCCCC2)o1)c1ccc(F)cc1`, 22.8%.
For `Cc1ccc(/C=C2/SC(=S)N(CCC(=O)NCCCN3CCOCC3)C2=O)cc1` the value was -83.3% (active); for `CN(Cc1ccccc1)C(=O)[C@@H]1CCCN1C(=O)[C@@H]1CCCN1C(=O)c1c(F)cccc1F`, 32.8%; for `CC(NC(=S)Nc1ccccc1)C1COc2ccccc2O1` (stereo unspecified), -4.51%.
Regarding `NNC(=O)C1CCCn2c1nc1sc3c(c1c2=O)CCCC3` (stereo unspecified), the activity change is 0%.
Regarding `Cc1cc(C(=O)N2CCCC2(C)C(=O)O)c(C)o1` (stereo unspecified), the activity change is -11.9%.
Regarding `COc1ccc(CCNc2nc3ccc(C)cc3n3cnnc23)cc1OC`, the activity change is 13.3%.
